Measured values: PubChem BioAssay (EPA / NIEHS)
Values joined by “and” are separate entries in the source; they are usually repeats but may differ in a detail not shown here. Equal values may be shown once. Some structures have more than one record in an assay (separate samples or runs), and their calls can disagree. Active and inactive are the calls of the source. The calls were made as follows: active = hit-call score of the fitted dose curve at least 0.9, where 1 is the maximum; inactive = score below 0.9.

Columns and labels:
[1] = ATG_E_Box_CIS: Attagene CIS-FACTORIAL HepG2 Assay for human Enhancer Box (E-box) (AID 2282936); conditions: HepG2 E-box cis-reporter transcription, actives raise or lower the signal
In short: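 Multiplexed CIS reporter system in transiently transfected HepG2 cells measures native transcription factor activity. Reporter RNA after 24 h exposure is profiled by RT-PCR-capillary electrophoresis.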

[2] = ATG_M_61_CIS: Attagene CIS-FACTORIAL HepG2 Assay for M61 Transcription Factor (Internal Marker) (AID 2282937); conditions: HepG2 Attagene CIS-FACTORIAL M61 internal marker reporter; actives raise or lower the signal
In short: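 Using transiently transfected HepG2 liver cells, reporter transcript levels were assessed 24 h post-dosing by RT-PCR and capillary electrophoresis. Changes in either direction were fitted relative to DMSO controls.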

[3] = ATG_EGR_CIS: Attagene CIS-FACTORIAL HepG2 Assay for human Early Growth Response 1 (EGR1) (AID 2282938); conditions: HepG2 Attagene CIS-FACTORIAL EGR reporter mRNA; actives raise or lower the signal
In short: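 Fluorescent capillary-electrophoresis signal of reporter cDNA fragments serves as read-out. HepG2 cells bear transiently transfected cis-promoter reporter units and are exposed 24 h; gain- or loss-of-signal is fitted against DMSO.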

[4] = ATG_M_19_CIS: Attagene CIS-FACTORIAL HepG2 Assay for M19 Transcription Factor (Internal Marker) (AID 2282939); conditions: HepG2 Attagene CIS-FACTORIAL M19 internal marker reporter; actives raise or lower the signal
In short: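 Transfect HepG2 with MRTU reporter library → dose chemical, 24 h → isolate total RNA, reverse-transcribe with oligo(dT) → PCR, 6-FAM label, HpaI cut (2 h, 37 C) → capillary electrophoresis. Bidirectional fit vs DMSO.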

[5] = ATG_Ets_CIS: Attagene CIS-FACTORIAL HepG2 Assay for human Erythroblast Transformation Specific (ETS) (AID 2282941); conditions: HepG2 ETS cis-reporter transcription, actives raise or lower the signal
In short: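 Human HepG2 hepatoma cells were transiently transfected with promoter-driven reporter constructs and treated for 24 hours. Reporter transcripts were quantified by RT-PCR with fluorescent primer extension; bidirectional curve fitting used DMSO as reference.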

[6] = molecular target: Hepatocyte nuclear factor 3-beta (Homo sapiens) (UniProt Q9Y261); experiment: ATG_FoxA2_CIS: Attagene CIS-FACTORIAL HepG2 Assay for human Forkhead box A2 (FOXA2) (AID 2282942); conditions: HepG2 cis-reporter transcription factor activity, 24 h; actives raise or lower the signal
Chain of Hepatocyte nuclear factor 3-beta (Homo sapiens) (Q9Y261 whole entry, looked up, the tested form may be a part): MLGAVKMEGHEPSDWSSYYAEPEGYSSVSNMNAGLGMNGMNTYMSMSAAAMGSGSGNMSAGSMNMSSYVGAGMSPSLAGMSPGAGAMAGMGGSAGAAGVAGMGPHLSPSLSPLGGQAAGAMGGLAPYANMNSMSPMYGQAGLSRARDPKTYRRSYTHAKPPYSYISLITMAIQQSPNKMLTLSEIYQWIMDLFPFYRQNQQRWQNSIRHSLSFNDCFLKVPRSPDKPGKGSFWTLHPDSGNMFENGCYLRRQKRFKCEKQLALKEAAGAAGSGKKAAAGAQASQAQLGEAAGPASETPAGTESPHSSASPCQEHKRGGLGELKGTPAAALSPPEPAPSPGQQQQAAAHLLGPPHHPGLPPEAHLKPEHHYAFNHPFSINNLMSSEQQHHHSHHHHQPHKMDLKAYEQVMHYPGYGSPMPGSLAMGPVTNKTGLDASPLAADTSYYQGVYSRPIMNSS
In short: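 Fluorescence signal of reporter cDNA fragments, separated by capillary electrophoresis, reflects endogenous transcription factor activity in transfected HepG2 after 24 h. Both increases and decreases fitted against DMSO.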

[7] = ATG_FoxO_CIS: Attagene CIS-FACTORIAL HepG2 Assay for human Forkhead box O (FoxO) (AID 2282943); conditions: HepG2 Attagene cis-reporter, FoxO element, mRNA; actives raise or lower the signal
In short: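 HepG2 cells transiently transfected with cis-promoter-driven multiple reporter transcription units; 24 h after chemical dosing, reporter mRNA quantified by RT-PCR, fluorescent primer extension, HpaI digestion and capillary electrophoresis. Bidirectional fitting versus DMSO baseline.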

[8] = ATG_GATA_CIS: Attagene CIS-FACTORIAL HepG2 Assay for human GATA Binding Protein (AID 2282944); conditions: HepG2 GATA cis-element reporter, Attagene multiplex mRNA; actives raise or lower the signal
In short: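 Transient MRTU transfection, HepG2, 24 h compound exposure. Total RNA → oligo(dT) RT → PCR → 6-FAM primer extension → HpaI cut → CE. Bidirectional fit vs DMSO.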

[9] = ATG_GLI_CIS: Attagene CIS-FACTORIAL HepG2 Assay for human Zinc Finger Protein GLI1 (AID 2282945); conditions: HepG2, Attagene cis-factorial reporter mRNA, GLI element; actives raise or lower the signal
In short: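 HepG2 cells transiently transfected with cis-promoter multiplexed reporter units report endogenous transcription factor activity. After 24 h chemical exposure, reporter mRNA was quantified by RT-PCR, 6-FAM labelling, HpaI digestion and capillary electrophoresis, with bidirectional fitting against DMSO.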

[10] = molecular target: Bile acid receptor (Homo sapiens) (UniProt Q96RI1); experiment: ATG_IR1_CIS: Attagene CIS-FACTORIAL HepG2 Assay for human Nuclear Receptor Subfamily 1 Group H Member 4 (NR1H4), IR1 submotif (AID 2282946); conditions: IR1 reporter transcription, actives raise or lower the signal
Chain of Bile acid receptor (Homo sapiens) (Q96RI1 whole entry, looked up): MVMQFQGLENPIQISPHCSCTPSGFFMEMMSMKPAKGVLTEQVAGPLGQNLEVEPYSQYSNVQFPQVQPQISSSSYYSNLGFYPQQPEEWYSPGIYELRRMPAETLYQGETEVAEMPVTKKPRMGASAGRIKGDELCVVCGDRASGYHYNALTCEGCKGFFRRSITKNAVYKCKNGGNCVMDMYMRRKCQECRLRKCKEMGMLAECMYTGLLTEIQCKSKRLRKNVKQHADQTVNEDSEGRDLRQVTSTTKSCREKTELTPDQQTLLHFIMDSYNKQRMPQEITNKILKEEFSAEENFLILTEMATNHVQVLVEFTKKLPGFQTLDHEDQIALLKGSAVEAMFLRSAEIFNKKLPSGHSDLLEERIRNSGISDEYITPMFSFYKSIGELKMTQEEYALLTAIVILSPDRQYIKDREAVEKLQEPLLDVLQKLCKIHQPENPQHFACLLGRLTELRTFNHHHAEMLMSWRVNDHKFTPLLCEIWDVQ
In short: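 Transient MRTU transfection, HepG2; 24 h dosing; RNA → RT-PCR → 6-FAM primer extension → HpaI digest → capillary electrophoresis fluorescence. Gain/loss of signal fitted relative to DMSO.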

[11] = ATG_GRE_CIS: Attagene CIS-FACTORIAL HepG2 Assay for human Glucocorticoid Response Elements (GRE) (AID 2282947); conditions: HepG2 GRE cis-reporter, Attagene multiplex mRNA; actives raise or lower the signal
In short: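 Following 24 h chemical exposure of transiently transfected HepG2 cells, total RNA was reverse-transcribed and reporter cDNA amplified, fluorescently labelled and sized by capillary electrophoresis. Signal gain or loss was fitted relative to DMSO vehicle.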

[12] = ATG_ISRE_CIS: Attagene CIS-FACTORIAL HepG2 Assay for human Interferon Regulatory Factor 1 (IRF1) binding to an Interferon-Stimulated Response Element (ISRE) (AID 2282948); conditions: HepG2 ISRE cis-reporter (Attagene), mRNA transcription readout; actives raise or lower the signal
In short: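 Cell-based cis-reporter assay; HepG2; 24 h exposure; reporter mRNA by RT-PCR plus capillary electrophoresis fluorescence; activity in either direction scored relative to DMSO.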

[13] = ATG_M_32_CIS: Attagene CIS-FACTORIAL HepG2 Assay for M32 Transcription Factor (Internal Marker) (AID 2282949); conditions: HepG2 Attagene cis-factorial M32 reporter, mRNA; actives raise or lower the signal;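 also: background control marker of the multiplexed CIS panel rather than a real target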
In short: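 Fluorescent capillary electrophoresis peaks of HpaI-digested, FAM-labelled RT-PCR reporter products give the signal. Source: transiently transfected human liver HepG2 cells, 24 h after chemical dosing; bidirectional fitting against DMSO.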

[14] = ATG_M_06_CIS: Attagene CIS-FACTORIAL HepG2 Assay for M06 Transcription Factor (Internal Marker) (AID 2282950); conditions: HepG2 Attagene CIS-FACTORIAL M06 internal marker reporter; actives raise or lower the signal
In short: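 Read-out is fluorescence of labelled reporter cDNA fragments resolved by capillary electrophoresis after RT-PCR. Cells: HepG2 carrying transfected cis-promoter reporter units, treated 24 h. Gain or loss of signal fitted relative to DMSO.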

[15] = molecular target: Hepatocyte nuclear factor 6 (Homo sapiens) (UniProt Q9UBC0); experiment: ATG_HNF6_CIS: Attagene CIS-FACTORIAL HepG2 Assay for human Hepatocyte Nuclear Factor 6 (HNF6) (AID 2282952); conditions: HepG2 Attagene cis-factorial HNF6 reporter transcription; actives raise or lower the signal
Chain of Hepatocyte nuclear factor 6 (Homo sapiens) (Q9UBC0 whole entry, looked up): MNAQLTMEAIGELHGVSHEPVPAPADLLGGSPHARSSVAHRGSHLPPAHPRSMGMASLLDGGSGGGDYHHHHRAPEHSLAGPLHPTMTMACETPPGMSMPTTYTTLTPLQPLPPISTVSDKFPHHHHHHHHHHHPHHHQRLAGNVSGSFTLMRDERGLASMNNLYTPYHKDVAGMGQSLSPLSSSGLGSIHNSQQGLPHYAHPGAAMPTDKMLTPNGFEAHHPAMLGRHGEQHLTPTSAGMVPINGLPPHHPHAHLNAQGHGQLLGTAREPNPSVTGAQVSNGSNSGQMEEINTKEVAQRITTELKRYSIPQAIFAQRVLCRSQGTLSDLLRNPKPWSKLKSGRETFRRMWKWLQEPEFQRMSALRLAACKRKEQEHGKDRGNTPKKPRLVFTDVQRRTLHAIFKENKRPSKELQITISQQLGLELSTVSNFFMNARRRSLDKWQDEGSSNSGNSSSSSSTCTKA
In short: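 Multiplexed mRNA reporter assay in transfected HepG2; 24 h dosing; RT-PCR plus capillary electrophoresis fluorescence; DMSO-referenced bidirectional curve fitting.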

[16] = molecular target: Heat shock factor protein 1 (Homo sapiens) (UniProt Q00613); experiment: ATG_HSE_CIS: Attagene CIS-FACTORIAL HepG2 Assay for human Heat Shock Transcription Factor 1 (HSE) (AID 2282953); conditions: HepG2 HSE cis-reporter, Attagene RNA transcription; actives raise or lower the signal
Chain of Heat shock factor protein 1 (Homo sapiens) (Q00613 whole entry, looked up): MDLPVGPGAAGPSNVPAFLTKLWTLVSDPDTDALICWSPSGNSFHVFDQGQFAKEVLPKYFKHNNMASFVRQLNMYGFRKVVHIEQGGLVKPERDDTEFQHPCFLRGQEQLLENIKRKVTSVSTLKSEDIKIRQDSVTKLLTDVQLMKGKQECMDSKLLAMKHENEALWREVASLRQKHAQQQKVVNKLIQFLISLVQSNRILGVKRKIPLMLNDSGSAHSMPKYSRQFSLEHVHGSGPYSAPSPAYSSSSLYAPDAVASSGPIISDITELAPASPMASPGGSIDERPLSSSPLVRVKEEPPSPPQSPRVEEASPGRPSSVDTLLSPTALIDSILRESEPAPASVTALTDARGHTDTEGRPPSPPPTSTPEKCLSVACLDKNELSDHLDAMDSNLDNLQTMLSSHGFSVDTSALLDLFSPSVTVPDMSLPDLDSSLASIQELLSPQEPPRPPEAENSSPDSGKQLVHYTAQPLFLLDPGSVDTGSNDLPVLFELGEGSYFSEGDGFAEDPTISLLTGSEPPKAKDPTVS
In short: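 HepG2, transient MRTU transfection, cis-promoter reporters (endogenous TF activity). 24 h compound. RNA → oligo(dT) RT → PCR → 6-FAM primer extension → HpaI cut → CE. Bidirectional fit vs DMSO.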

[17] = ATG_MRE_CIS: Attagene CIS-FACTORIAL HepG2 Assay for human Metal Responsive Element (MRE) (AID 2282954); conditions: HepG2 MRE cis-reporter transcription, Attagene multiplex; actives raise or lower the signal
In short: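 Step one: transfect HepG2 with cis-regulated reporter units. Step two: dose 24 h. Step three: isolate RNA, RT-PCR, 6-FAM label, HpaI digest, capillary electrophoresis. Fit bidirectionally to DMSO.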

[18] = ATG_PBREM_CIS: Attagene CIS-FACTORIAL HepG2 Assay for human Phenobarbital-responsive Enhancer Module (PBREM) (AID 2282955); conditions: HepG2 PBREM cis-reporter, Attagene multiplexed transcription; actives raise or lower the signal
In short: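 Readout: reporter mRNA, fluorescent RT-PCR fragments separated by capillary electrophoresis. System: HepG2 transiently transfected with cis-regulated reporter units. Exposure: 24 h. Analysis: bidirectional, DMSO baseline.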

[19] = ATG_ERE_CIS: Attagene CIS-FACTORIAL HepG2 Assay for Estrogen Response Element (ERE) (AID 2282940); conditions: HepG2 ERE cis-reporter, Attagene RNA transcript; actives raise or lower the signal
In short: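 Transient MRTU transfection of human HepG2; cis-element promoters; 24 h dosing; total RNA → RT (oligo dT) → PCR → 6-FAM primer extension → HpaI digest → CE fluorescence. Bidirectional fit, DMSO baseline.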

[20] = molecular target: Hypoxia-inducible factor 1-alpha (Homo sapiens) (UniProt Q16665); experiment: ATG_HIF1a_CIS: Attagene CIS-FACTORIAL HepG2 Assay for human Hypoxia Inducible Factor 1 (HIF1A) (AID 2282951); conditions: HepG2 Attagene cis-factorial HIF1a reporter transcription; actives raise or lower the signal
Chain of Hypoxia-inducible factor 1-alpha (Homo sapiens) (Q16665 whole entry, looked up): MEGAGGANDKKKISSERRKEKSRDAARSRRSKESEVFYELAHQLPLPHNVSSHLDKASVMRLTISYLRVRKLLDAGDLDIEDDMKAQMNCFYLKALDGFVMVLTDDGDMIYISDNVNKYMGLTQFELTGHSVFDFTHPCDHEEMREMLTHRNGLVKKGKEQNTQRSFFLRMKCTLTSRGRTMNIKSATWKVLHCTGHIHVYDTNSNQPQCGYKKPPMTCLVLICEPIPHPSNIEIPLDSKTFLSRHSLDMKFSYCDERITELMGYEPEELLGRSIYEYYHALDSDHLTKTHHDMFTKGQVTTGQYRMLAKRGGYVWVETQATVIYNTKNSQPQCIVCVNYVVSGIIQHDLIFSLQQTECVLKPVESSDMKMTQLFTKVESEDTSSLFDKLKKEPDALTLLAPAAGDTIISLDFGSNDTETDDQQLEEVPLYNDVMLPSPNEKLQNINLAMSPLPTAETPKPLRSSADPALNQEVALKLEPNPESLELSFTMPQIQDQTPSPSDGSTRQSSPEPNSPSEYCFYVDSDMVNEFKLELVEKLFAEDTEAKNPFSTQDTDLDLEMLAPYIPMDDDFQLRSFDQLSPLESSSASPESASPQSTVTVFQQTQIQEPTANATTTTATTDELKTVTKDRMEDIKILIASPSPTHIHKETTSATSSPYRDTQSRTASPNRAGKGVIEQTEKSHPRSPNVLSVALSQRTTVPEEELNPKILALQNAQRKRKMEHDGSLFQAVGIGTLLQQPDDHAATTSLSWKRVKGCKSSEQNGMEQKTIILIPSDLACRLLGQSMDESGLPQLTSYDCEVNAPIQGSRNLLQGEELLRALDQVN
In short: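 Endogenous-TF cis reporter readout, human HepG2 cells, 24 h incubation; mRNA detected via RT-PCR and capillary electrophoresis fluorescence; DMSO-normalised bidirectional fitting.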

Measured: AC50

NS(=O)(=O)C(F)(F)C(F)(F)C(F)(F)C(F)(F)C(F)(F)C(F)(F)C(F)(F)C(F)(F)F
inactive: [1] | [2] | [3] | [4] | [5] | [6] | [7] | [8] | [9] | [10] | [11] | [12] | [13] | [14] | [15] | [18]
active: [1] 240 µM | [3] 52 µM and 40.8 µM | [5] 38.8 µM | [6] 258 µM | [10] 9.66 µM | [12] 91.1 µM and 35.8 µM | [15] 96.7 µM | [16] 59.8 µM and 115 µM and 28.3 µM | [17] 52.2 µM and 39.2 µM and 50 µM | [18] 46.7 µM and 33.8 µM

Cc1cc(O)ccc1Cl
active: [19] 48.5 µM
not listed: [12] | [18]
inactive: all other assays above

CO/C=C(/C(=O)OC)c1ccccc1COc1cccc(C(F)(F)F)n1
active: [3] 28.8 µM | [10] 26.4 µM | [17] 44.3 µM
not listed: [11] | [12]
inactive: all other assays above

O=C(O)C(F)(F)C(F)(F)C(F)(F)C(F)(F)C(F)(F)C(F)(F)C(F)(F)C(F)(F)C(F)(F)F
active: [1] 88.6 µM | [3] 42.9 µM and 22.2 µM | [13] 78.3 µM | [15] 58.9 µM | [16] 50.3 µM and 50 µM | [17] 49.2 µM and 42.6 µM and 22.6 µM
inactive: [1] | [2] | [3] | [4] | [5] | [6] | [7] | [8] | [9] | [11] | [13] | [14] | [15] | [16] | [18]

CC(C)C(=O)OCC(C)(C)C(OC(=O)C(C)C)C(C)C (centres undefined)
active: [19] 63.6 µM
not listed: [10] | [12] | [20]
inactive: all other assays above

Oc1c(Cl)c(Cl)c(Cl)c(Cl)c1Cl
active: [1] 67.8 µM | [3] 29.4 µM and 11.2 µM | [5] 21.5 µM | [7] 33.6 µM | [9] 82 µM | [15] 25.9 µM | [16] 31.5 µM and 75.4 µM and 142 µM | [17] 50 µM and 40.9 µM and 78.8 µM | [18] 18.1 µM and 7.11 µM
inactive: [1] | [2] | [3] | [4] | [5] | [6] | [7] | [8] | [9] | [10] | [11] | [13] | [14] | [15] | [18]
